Experiment [1] concerns the target T1, Aspartate--tRNA(Asp/Asn) ligase (Mycobacterium tuberculosis (strain ATCC 25618 / H37Rv)) (UniProt P9WFW3). Further: in the data most compounds retested in dose-response had high values.
T1 sequence (whole entry): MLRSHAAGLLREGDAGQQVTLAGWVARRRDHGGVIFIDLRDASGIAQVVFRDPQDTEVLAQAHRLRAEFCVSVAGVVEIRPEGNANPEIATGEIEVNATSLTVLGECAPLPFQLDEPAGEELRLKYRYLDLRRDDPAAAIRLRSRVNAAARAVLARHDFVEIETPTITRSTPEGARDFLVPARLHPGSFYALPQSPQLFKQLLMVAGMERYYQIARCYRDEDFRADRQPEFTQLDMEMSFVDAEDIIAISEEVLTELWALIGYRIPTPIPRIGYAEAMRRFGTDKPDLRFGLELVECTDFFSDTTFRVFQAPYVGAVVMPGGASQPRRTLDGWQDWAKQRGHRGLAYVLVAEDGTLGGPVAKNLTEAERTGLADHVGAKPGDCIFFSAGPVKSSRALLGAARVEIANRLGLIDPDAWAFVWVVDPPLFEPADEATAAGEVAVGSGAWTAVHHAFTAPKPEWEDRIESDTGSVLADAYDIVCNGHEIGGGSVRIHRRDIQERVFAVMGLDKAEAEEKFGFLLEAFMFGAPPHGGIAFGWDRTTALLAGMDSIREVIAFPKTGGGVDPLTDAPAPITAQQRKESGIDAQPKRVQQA
Kind of experiment: Assay for Asp RNA synthetase-1 from Mycobacterium tuberculosis. The format is functional. On the set-up: scale not given: direction of the effect not stated beside the values. As to conditions: 30 µM.

The target in experiment [2] is Shiga toxin 2 (Escherichia coli O157:H7) (UniProt P09385+P09386). Kind of experiment: E. coli 0.157:H7 Shiga Toxin SOP - stx2 screening assay. As to conditions: 30 µM. It counts as functional. More on the design: scale not given: direction of the effect not stated beside the values.

Data on 16 molecules can be found in ChEMBL document CHEMBL3988442, “University of Dundee, Small-Polar-MMV Screening Library” (2021).

Consider `c1cnc(N2C[C@H]3CCN(c4cccnc4)C[C@H]3C2)nc1`, for which the Percent Effect in experiment [1] is -2.01%; in experiment [2] it was -9.94%.
As for `c1cnn(CC2CN(c3ncnc4ccsc34)CCO2)c1` (configuration not stated), the Percent Effect in experiment [1] was 1.65%; in experiment [2] it was -10.2%.
For `Cc1cc(C)n(CC2CCCN2C(=O)CCc2cscn2)n1` (configuration not stated), in that order: -0.678% and 17%.
For `Cn1nc(C2CCCN(Cc3cccc(F)c3)C2)c2nccnc21` (configuration not stated), in that order: -0.491% and 14.8%.
On to `O=C(NC1CC1)N1CCc2ncnc(-c3ccncc3)c2CC1`, for which the Percent Effect was 5.15% in experiment [1] and -28.2% in experiment [2].
For the molecule `c1cc(CN2Cc3nnn(CC4CC4)c3C(COCC3CC3)C2)co1` (configuration not stated), the Percent Effect in experiment [1] is -1.45%; in experiment [2] it was -2.53%.
Turning to `Cc1nn(C)c(C)c1C1CCCN1Cc1nc(C)c2ccccc2n1` (configuration not stated), the Percent Effect in experiment [1] was 0.742%; in experiment [2], 10.8%.
Regarding `O=C(Cc1ccccc1F)N1C[C@@H]2COC[C@]2(COc2cccnc2)C1`, the Percent Effect in experiment [1] was found to be 6.28%; in experiment [2], 3.35%.
Regarding `Cc1cccc(CN2C[C@@H]3CN(C(=O)c4ccsc4)C[C@@H]3C2=O)c1`, the Percent Effect was 2.59% in experiment [1] and -27.2% in experiment [2].
With `COc1ccc(CN2C[C@@H]3CCCO[C@@H]3[C@H](NS(C)(=O)=O)C2)cc1`, the Percent Effect is 5.42% in experiment [1] and -24% in experiment [2].
`O=C(CO[C@@H]1CC[C@H]2[C@H]1OCCN2CC1CCOCC1)N1CCCC1`: the Percent Effect is 0.943% in experiment [1] and -4.47% in experiment [2].
With `CC(C)Cc1cc(C(=O)N2CCCC(n3cncn3)C2)[nH]n1` (configuration not stated), the Percent Effect in experiment [1] was -3.97%; in experiment [2] it was 2.44%.
For `CC1c2ncc(CNC(=O)C3CC3)n2CCN1Cc1cnn(C)c1` (configuration not stated) the same measures were 7.02% and -27.6%.
For `COc1ccccc1CNC(=O)C1=NN(c2ccc(C)cc2)C(=O)CN1`, in that order: 17.6% and 11%.
Consider `Cc1ccc(CNC(=O)N2CCCCC2CCNS(C)(=O)=O)cc1` (configuration not stated), for which the Percent Effect turned out to be 1.04% in experiment [1] and 6.21% in experiment [2].
In the case of `COc1ccc(CNC2CCN(CCc3ccncc3)CC2)cc1O`, the Percent Effect in experiment [1] was 5.98%; in experiment [2] it was -49.6%.
